Screens from PubChem.
HTT ATP protect = Huntington cell model cytoprotection by ATP luminescence; Potency, µM (series often up to 56.4 µM), for inactives: cytoprotection (ATP increase), hits mostly activators; AID 1471; 230,000 tested, 0.14% active; PC12 HTT-Q103 induced, cytoprotection, ATP luminescence, 40 h; note: % of control where 0% means no effect; nearly all actives have a fitted effect of over 45% in size
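Quantitative HTS on tebufenozide-induced (100 nM) PC12 cells expressing HTTQ103 exon 1–GFP; compounds tested as a concentration series; survival measured via cellular ATP.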
KinaseGlo FLuc = Kinase-Glo luciferase inhibition (counter-screen); Q27757; Kinase-Glo luciferase, ATP luminescence, 8 min; Potency, µM (doses to about 38.3 µM), inactives show at the highest dose activity change, negative = inhibition, actives largely listed as inhibitors; 200,000 tested, 0.28% active; AID 1379; note: % is set by controls: 0 for no effect and ±100 for the full control effect; nearly all actives have a fitted effect of over 60% in size
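Recombinant Kinase-Glo luciferase, 10 uM ATP (linear range), luciferin; imidazole pH 7.2 / KCl / MgCl2 / Tween / BSA buffer; 8 min RT; luminescence.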
HPGD block = blocks human HPGD enzyme activity; purified HPGD, NADH fluorescence kinetic, PGE2 substrate; Potency, µM, for inactives: at the highest dose activity change, negative = inhibition, actives largely listed as inhibitors; 150,000 tested, 4.3% active; AID 894; active = well fitted inhibition curve with a large enough effect, not every such curve was filed as active; inconclusive = small, poorly fitted or top-dose-only effect, or another doubt; inactive = no such curve, though single readings can be large or run the other way; note: % is set by controls: 0 for no effect and ±100 for the full control effect
Target sequence (P15428 whole entry, looked up): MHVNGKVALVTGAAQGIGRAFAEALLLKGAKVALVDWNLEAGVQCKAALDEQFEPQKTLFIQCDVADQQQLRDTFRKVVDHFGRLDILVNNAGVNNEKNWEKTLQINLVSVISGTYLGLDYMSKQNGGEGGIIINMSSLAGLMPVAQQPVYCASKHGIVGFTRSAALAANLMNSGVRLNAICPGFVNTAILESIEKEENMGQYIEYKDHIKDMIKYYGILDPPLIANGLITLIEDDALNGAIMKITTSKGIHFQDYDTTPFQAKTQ
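NADH formation kinetics: reaction with 30 uM PGE2 and 1 mM NAD+ (final), 20 nM enzyme, Tris-HCl pH 8 with Tween 20, after 15 min compound preincubation at room temperature. Fluorescence change, last versus first of five reads.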
ALDH1A1 block = blocks purified human ALDH1A1 activity. P00352. Potency, µM (series often up to 75.3 µM), inactives show at the highest dose activity, negative = inhibition, actives largely listed as inhibitors. 220,000 tested, 7.3% active. Purified ALDH1A1, NADH fluorescence, propionaldehyde substrate. AID 1030; active = well fitted inhibition curve with a large enough effect, not every such curve was filed as active; inconclusive = small, poorly fitted or top-dose-only effect, or another doubt; inactive = no such curve, though single readings can be large or run the other way;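 note: plate controls were no enzyme wells and a reference inhibitor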
Target sequence (P00352 whole entry, looked up): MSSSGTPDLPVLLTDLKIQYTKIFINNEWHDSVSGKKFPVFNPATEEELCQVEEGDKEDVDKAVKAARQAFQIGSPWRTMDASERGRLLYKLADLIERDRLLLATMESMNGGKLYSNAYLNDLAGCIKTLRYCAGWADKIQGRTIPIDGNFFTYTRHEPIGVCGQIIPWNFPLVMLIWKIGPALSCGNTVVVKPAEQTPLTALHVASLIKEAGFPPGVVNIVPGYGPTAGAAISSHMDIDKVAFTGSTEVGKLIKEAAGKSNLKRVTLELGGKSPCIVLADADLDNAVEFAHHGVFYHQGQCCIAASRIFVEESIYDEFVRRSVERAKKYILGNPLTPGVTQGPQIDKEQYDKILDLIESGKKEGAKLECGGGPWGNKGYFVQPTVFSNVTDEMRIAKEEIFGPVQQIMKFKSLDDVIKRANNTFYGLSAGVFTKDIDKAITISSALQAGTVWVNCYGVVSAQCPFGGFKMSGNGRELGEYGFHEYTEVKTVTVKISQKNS
Lamin A splicing = changes lamin A minigene splicing in HeLa cells; HeLa LMNA splicing GFP/RFP minigene ratio, 48 h; Potency, µM (doses to about 46.1 µM), inactives show top-dose ratio change, negative = inhibition, usual class: inhibitors; 200,000 tested, 0.01% active; AID 1487; active = well fitted inhibition curve with a large enough effect in the signal ratio, with a control signal flat, not every such curve was filed as active; inconclusive = small, poorly fitted or top-dose-only effect, or effect the other way, or a change in a side signal; the % refers to the signal ratio; note: % is set by controls: 0 for no effect and ±100 for the full control effect
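S3 HeLa stable clones carrying a lamin A-EGFP splicing minigene plus DsRed2 were seeded at 600 cells/well in Opti-MEM with 2% FBS, pin-dosed and incubated 48 h at 37°C. Acumen cytometry (488 nm) gave the GFP/RFP total-intensity ratio.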
HttQ103 aggreg = reduces HttQ103-GFP aggregates in PC12 cells; PC12 HttQ103-GFP aggregates, Acumen cytometry, 40 h; Potency, µM (series often up to 46.1 µM), for the others: top-dose activity change, negative = inhibition, actives largely listed as inhibitors; 220,000 tested, 1.1% active; AID 1688; note: % is set by controls: 0 for no effect and ±100 for the full control effect; nearly all actives have a fitted effect of over 60% in size
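Aggregates are detected as GFP objects 1–25 µm with signal 6 STDEV over background in lysates of induced PC12 cells. These carry Huntingtin exon 1 with 103 glutamines fused to GFP under an ecdysone promoter; compounds titrated.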
Starred values were filed as active, the others as inactive; ? = inconclusive; · = no result given; [ ] = another dose, or the depositor's remark. Only some compounds are listed: those with a hit (about 9% of all), similar ones and a draw of the others. Unless noted, calls come from the whole dose curve; as a rule, active = well fitted curve in the direction sought with a large enough effect; inconclusive = small, poorly fitted or top-dose-only effect, or another doubt; inactive = no such curve, though single readings can be large; an effect the other way counts as inactive or inconclusive. Potency is the fitted concentration of half-maximal effect.

SMILES	HTT ATP protect	KinaseGlo FLuc	HPGD block	ALDH1A1 block	Lamin A splicing	HttQ103 aggreg
CC(C)OCCCNC(=O)c1ccc2c(=O)n(Cc3ccc4c(c3)OCO4)c(=S)[nH]c2c1	-5%	-5%	·	13%	·	7%
O=C(CNCc1ccccc1Cl)Nc1ccc2c(c1)OCCO2	5%[10 µM]	·	·	13µM*	·	3%[9.22 µM]
CCOC(=O)c1c(-c2ccc(C)o2)csc1N	5%[10 µM]	0%	-5%	?	3%	-10%
Cc1nc(C)n(CC(O)COc2ccc3c(c2)CCC3)n1 (stereo not given)	8%[10 µM]	1%	-9%	-12%	-1%	-17%
O=C(c1ccccc1F)N1CCN(c2ccc([N+](=O)[O-])c(N3CCOCC3)c2)CC1	7%[10 µM]	-5%	·	0.71µM*	·	19%[9.22 µM]
Cc1ccc(-c2nnc(CSc3nnc(COc4ccccc4)n3-c3ccccc3)o2)cc1	-5%[10 µM]	-4%	-22%	-11%	?	?
CC1=C(C(=O)Nc2ccccc2)C(c2cccs2)NC(=O)N1 (stereo not given)	·	2%	·	5%	0%[46 µM]	·
O=C(NNC(=S)Nc1ccccc1)C1CC1	3%	-2%	-2%	4%	-12%	18%
O=S(=O)(NCc1csc(-c2cccnc2)n1)c1ccc(Cl)s1	7%[10 µM]	3%	-10%	6%	-12%	-10%
COC(=O)CCC/C=C1/SCC(NC(=O)c2ccccc2)C1=O (stereo not given)	-16%	-3%	25µM*	7.9µM*	5%	10%
CC1CCN(C(=O)CSc2ccc(-c3ccc(F)cc3)nn2)CC1	-5%	-5%	10µM*	-2%	?	-13%
CCc1ccc(OC)c(-c2csc(N)n2)c1	1%[10 µM]	1%	·	-2%	7%[46 µM]	6%[9.22 µM]
Cc1nnn(C23C[C@@H]4C[C@@H](CC(C(=O)N5CCN(c6ccccc6)CC5)(C4)C2)C3)n1	19%[10 µM]	·	·	·	·	-4%[9.22 µM]
Cc1nc(N)sc1-c1csc(N(C)c2ccc(O)cc2)n1	-34%	6%	14µM*	14µM*	?	-11%
O=C(CNC(=O)c1ccc(S(=O)(=O)N2CCCCC2)cc1)N/N=C/c1ccco1	-9%	0%	·	-8%	·	0%
COc1ccc2c(c1)-c1nc(/N=C/c3ccc(O)cc3)sc1CC2	-37%[10 µM]	2%	-26%	4.5µM*	-5%	-8%
COC(=O)c1cn(C(=O)c2ccco2)c2ccccc12	-9%	-6%	-8%	-3%	4%	-4%
O=C1S/C(=C\c2ccc(N3CCOCC3)o2)C(=O)N1Cc1c(F)cccc1Cl	-34%	0%	?	0.13µM*	?	21%
COc1ccc(OCc2ccc(C(=O)O)cc2)cc1	-28%[10 µM]	1%	-7%	12%	7%	-7%
O=C(Nc1ccc2c(c1)OCCO2)c1ccc(S(=O)(=O)N2CCCCC2)cc1	-1%[10 µM]	11%	-14%	25µM*	?	?
CC1(C)CC(CCNS(=O)(=O)c2ccccc2)(c2ccccc2)CCO1 (stereo not given)	32%[10 µM]	2%	1%	2%	-8%	-3%
COCCN1CN(S(=O)(=O)c2ccccc2)c2nc3ccccc3nc21	19%	-2%	?	14%	8%	-10%
O=c1c(/C=N/O)c(Nc2ccccc2)nc2ccccn12	-13%	5%	0.56µM*	?	5%	-4%[9.22 µM]
N#Cc1ccc(C(=O)Nc2nnc(-c3ccccn3)o2)cc1	-11%[10 µM]	·	·	-11%	-21%	?
COc1ccc(Cl)cc1NC(=S)NCCc1ccc(S(N)(=O)=O)cc1	-23%	·	·	6.3µM*	·	-13%
SMILES	HTT ATP protect	KinaseGlo FLuc	HPGD block	ALDH1A1 block	Lamin A splicing	HttQ103 aggreg
O=C1C=CC(=O)N1c1ccc(Sc2ccc([N+](=O)[O-])cc2)cc1	3%[10 µM]	·	·	0.79µM*	·	12%[9.22 µM]
O=C(CCn1nc(-c2ccccc2)c2ccccc2c1=O)NCC1CCCO1 (stereo not given)	-7%	1%	28µM*	?	?	0%
S=C(NCCC(c1ccccc1)c1ccccc1)Nc1ccccc1Cl	-53%	-3%	-10%	?	?	20µM*
CCC(C)(C)NC(=O)C(c1ccncc1)N(Cc1cccs1)C(=O)Cn1nnc2ccccc21 (stereo not given)	0%	-1%	-12%	-4%	0%	10%
O=c1c2ccccc2c(C=Nc2ccccc2O)c(O)n1-c1nccs1	-13%[10 µM]	·	·	·	·	-15%[9.22 µM]
Cc1cc(C)c2c(N)c(S(=O)(=O)Cc3ccccc3)sc2n1	-2%	2%	22µM*	-14%	3%	-3%[9.22 µM]
O=C(OCc1ccco1)c1cccnc1	-27%	-1%	·	-11%	·	4%
CC(Oc1ccccc1)C(=O)Nc1nc2c(s1)C(=O)CC(C)(C)C2 (stereo not given)	2%	-5%	-24%	14µM*	18%	4%
Cc1ccc(C(=O)NC(=S)Nc2ccccc2N2CCCC2)cc1[N+](=O)[O-]	-20%[10 µM]	-2%	-12%	20µM*	?	5%
Cc1cccc(N2C(=O)/C(=C\c3ccc(OC(F)F)cc3)c3ccccc3C2=O)c1	-4%[10 µM]	-2%	10µM*	?	-8%	?
COc1ccc(-c2nnn(-c3cc(Cl)cc(Cl)c3)c2N)cc1	23%[10 µM]	·	·	·	·	0%[9.22 µM]
CC1(C)Cc2nc3sc4c(=O)[nH]cnc4c3cc2CS1	-18%	4%	?	14µM*	-4%	9%
O=C(c1ccco1)[C@@H]1[C@@H]2C(=O)N(c3ccc(F)cc3)C(=O)[C@@H]2[C@H]2C=Cc3ccccc3N21	24%[10 µM]	-4%	-22%	?	?	21%
O=C(Nc1cccnc1)C1CCCN1S(=O)(=O)c1ccc(Cl)c(Cl)c1 (stereo not given)	-15%	4%	3%	12%	?	1%
CCOc1ncccc1C(=O)NCc1ccc(C)cc1	-20%[10 µM]	-1%	16µM*	0%	-1%	17%
O=C1N/C(=N\N=C\c2cccs2)SC1Cc1cccc(Cl)c1Cl (stereo not given)	?	1%	-12%	11%	?	11µM*
CC(C)CC(=O)NS(=O)(=O)c1ccc(N)cc1	-5%[10 µM]	-1%	-2%	10µM*	-7%	0%
CCC(=O)NC(c1ccco1)c1cc(Cl)c2cccnc2c1O (stereo not given)	-66%[10 µM]	-4%	·	0%	?	-35%[9.22 µM]
CSc1ncccc1C(=O)NCCc1ccc(Cl)cc1	-72%	3%	·	6%	2%[46 µM]	2%
COC(=O)N1CC=CC1(C)C(=O)NCC1CC1 (stereo not given)	13µM*	-2%	-10%	-3%	·	·
COC(=O)c1ccc(CSc2nc3ccc(S(=O)(=O)N4CCOCC4)cc3[nH]2)cc1	-2%[10 µM]	2%	28µM*	-4%	2%	-1%
O=Cc1cnc(N2CCN(Cc3ccccc3)CC2)s1	-27%	0%	·	0.79µM*	·	32%[9.22 µM]
CC1CCc2c(sc(NC(=O)CSc3ncn[nH]3)c2C#N)C1 (stereo not given)	-2%[10 µM]	·	·	·	·	-17%[9.22 µM]
